For some assays here: Potency and affinity values are given separately.
How the values were obtained:
Set-up in all cases: scale not given: direction of the effect not stated beside the values
[1] = biological target: Protein translocase subunit SecA (Escherichia coli (strain K12)) (UniProt P10408); assay: Assay to Identify E. coli SecA ATPase Inhibitors; format: functional; conditions: 30 µM
[2] = biological target: T1, Ubiquitin-activating enzyme e1, putative (Leishmania donovani (strain BPK282A1)) (UniProt E9BSI1); assay: Leishmania donovani Ubiquitin Activating Enzyme (LdE1); format: functional; conditions: 30 µM
T1 sequence (whole entry): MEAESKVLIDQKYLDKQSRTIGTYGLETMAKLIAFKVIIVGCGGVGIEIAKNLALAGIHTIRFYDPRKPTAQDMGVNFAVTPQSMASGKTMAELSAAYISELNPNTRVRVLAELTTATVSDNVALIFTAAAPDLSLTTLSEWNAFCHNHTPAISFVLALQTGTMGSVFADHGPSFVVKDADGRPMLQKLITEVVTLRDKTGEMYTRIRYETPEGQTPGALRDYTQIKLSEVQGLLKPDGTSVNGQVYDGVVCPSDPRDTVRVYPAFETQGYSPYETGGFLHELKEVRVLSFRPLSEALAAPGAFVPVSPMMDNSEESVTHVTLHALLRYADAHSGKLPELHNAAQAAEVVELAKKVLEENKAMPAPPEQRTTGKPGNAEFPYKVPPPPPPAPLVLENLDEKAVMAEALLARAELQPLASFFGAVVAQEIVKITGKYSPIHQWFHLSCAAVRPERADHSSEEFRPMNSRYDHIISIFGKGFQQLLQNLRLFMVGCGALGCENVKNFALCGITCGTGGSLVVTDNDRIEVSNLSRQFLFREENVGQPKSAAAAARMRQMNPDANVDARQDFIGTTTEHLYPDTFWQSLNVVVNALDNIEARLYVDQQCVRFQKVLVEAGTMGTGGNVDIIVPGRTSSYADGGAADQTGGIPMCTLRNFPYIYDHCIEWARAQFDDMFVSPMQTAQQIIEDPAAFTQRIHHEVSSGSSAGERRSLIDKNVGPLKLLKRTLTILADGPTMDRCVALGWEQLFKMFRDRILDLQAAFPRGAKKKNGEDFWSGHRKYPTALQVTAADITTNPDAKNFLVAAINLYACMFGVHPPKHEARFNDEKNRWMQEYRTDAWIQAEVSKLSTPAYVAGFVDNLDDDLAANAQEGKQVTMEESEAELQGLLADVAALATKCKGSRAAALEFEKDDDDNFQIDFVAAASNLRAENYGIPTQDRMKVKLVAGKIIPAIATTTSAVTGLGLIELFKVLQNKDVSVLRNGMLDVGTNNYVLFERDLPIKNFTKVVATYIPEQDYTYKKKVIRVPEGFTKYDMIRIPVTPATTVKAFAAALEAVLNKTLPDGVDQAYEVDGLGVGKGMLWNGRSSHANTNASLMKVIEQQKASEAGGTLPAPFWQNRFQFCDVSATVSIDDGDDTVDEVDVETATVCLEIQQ

[3] = biological target: AMP-activated protein kinase, AMPK (Homo sapiens) (UniProt P54646+O43741+P54619+Q9UGJ0+Q9Y478+Q13131+Q9UGI9); assay: AMP-dependent Kinase enzyme assay. An in vitro enzyme assay that detects ADP turnover that is directly proportional to AMPK activity. This uses naive AMPK that is activated during the assay with MK-8722; format: functional; conditions: 30 µM
[4] = biological target: Sialic acid-binding Ig-like lectin 9 (Homo sapiens) (UniProt Q9Y336); assay: Hs-Siglec9 ALPHAscreen SOP 20170721; conditions: 10 µM
Chain of Sialic acid-binding Ig-like lectin 9 (Homo sapiens) (Q9Y336 whole entry): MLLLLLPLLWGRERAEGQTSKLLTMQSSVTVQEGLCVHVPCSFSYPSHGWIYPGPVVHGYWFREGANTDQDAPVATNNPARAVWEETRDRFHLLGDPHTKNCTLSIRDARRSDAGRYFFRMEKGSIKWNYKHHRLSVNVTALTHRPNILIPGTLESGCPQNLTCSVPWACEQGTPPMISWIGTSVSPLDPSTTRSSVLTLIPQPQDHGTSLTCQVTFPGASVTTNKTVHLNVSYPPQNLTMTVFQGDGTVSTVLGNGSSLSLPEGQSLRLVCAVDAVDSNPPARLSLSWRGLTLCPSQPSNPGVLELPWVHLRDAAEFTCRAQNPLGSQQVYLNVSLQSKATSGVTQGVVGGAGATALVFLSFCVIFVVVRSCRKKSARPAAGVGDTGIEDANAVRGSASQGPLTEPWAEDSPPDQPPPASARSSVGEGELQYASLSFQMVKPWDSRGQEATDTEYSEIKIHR

[5] = tested on: Trypanosoma cruzi; assay: Trypanosoma cruzi phosphomannomutase and mannose-1-phosphate guanylyltransferase assay; format: functional; conditions: 10 µM
[6] = biological target: T2, Arginase-2, mitochondrial (Homo sapiens) (UniProt P78540); assay: in vitro enzyme assay to detect the production of urea directly proportional to the activity of Arginase II; format: functional; conditions: 33.3 µM; also: in the data most compounds retested in dose-response had high values
T2 sequence (whole entry): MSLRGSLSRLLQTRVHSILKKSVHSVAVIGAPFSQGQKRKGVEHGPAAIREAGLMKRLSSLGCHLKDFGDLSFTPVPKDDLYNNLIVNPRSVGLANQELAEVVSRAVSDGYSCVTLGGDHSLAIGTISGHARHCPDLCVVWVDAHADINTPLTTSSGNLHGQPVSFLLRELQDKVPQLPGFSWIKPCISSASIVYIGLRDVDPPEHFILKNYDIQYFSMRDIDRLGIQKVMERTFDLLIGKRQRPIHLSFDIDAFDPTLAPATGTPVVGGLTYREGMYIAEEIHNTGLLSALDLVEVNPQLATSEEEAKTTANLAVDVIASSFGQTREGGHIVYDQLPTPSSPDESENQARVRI

[7] = biological target: T3, Proteasome subunit beta (Trypanosoma cruzi) (UniProt O96673); assay: Trypanosoma cruzi proteasome chymotrypsin-like activity (TcProtChymo) assay.; also: in the data most compounds retested in dose-response had high values; format: functional; conditions: 9.37 µM
T3 sequence (whole entry): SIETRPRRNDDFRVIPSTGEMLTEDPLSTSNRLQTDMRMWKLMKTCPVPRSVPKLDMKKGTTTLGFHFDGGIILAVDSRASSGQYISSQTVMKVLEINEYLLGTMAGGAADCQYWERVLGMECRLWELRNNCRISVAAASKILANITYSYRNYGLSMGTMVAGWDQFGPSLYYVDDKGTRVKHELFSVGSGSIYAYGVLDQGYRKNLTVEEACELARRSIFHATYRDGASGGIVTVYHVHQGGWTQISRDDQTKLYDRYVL

[8] = species: Homo sapiens; assay: To identify inhibition of the IFN signalling (Jak-Stat) pathway via expression of an eGFP reporter gene under the control of an IFN-stimulated response element (ISRE) containing MxA promoter.; format: functional; conditions: 30 µM
[9] = biological target: T4, Tyrosyl-tRNA synthetase, putative (Trypanosoma cruzi (strain CL Brener)) (UniProt Q4DSP6); assay: Trypanosoma cruzi tyrosyl tRNA synthetase (TcYRS) _High Tyrosine SOP; format: functional; conditions: 30 µM; also: in the data most compounds retested in dose-response had high values
T4 sequence (whole entry): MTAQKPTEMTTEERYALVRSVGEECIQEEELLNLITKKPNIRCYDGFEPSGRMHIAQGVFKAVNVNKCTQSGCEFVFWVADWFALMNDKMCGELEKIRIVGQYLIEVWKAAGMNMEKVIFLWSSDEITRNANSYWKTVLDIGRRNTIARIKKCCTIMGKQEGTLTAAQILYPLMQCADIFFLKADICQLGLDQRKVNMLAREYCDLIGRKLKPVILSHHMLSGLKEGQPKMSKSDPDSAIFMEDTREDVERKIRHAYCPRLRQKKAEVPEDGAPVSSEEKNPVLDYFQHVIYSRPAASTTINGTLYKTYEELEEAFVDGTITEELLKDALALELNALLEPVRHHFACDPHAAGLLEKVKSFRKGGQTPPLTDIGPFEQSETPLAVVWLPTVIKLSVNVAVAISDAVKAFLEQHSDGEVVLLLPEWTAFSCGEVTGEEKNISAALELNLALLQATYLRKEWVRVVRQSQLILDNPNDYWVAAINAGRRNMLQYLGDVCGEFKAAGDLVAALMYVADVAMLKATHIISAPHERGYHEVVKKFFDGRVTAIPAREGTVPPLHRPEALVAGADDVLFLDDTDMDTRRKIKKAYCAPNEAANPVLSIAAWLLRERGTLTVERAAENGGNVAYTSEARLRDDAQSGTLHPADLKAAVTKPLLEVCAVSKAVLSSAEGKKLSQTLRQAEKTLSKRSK

[10] = biological target: T4, Tyrosyl-tRNA synthetase, putative (Trypanosoma cruzi (strain CL Brener)); assay: Trypanosoma cruzi tyrosyl tRNA synthetase (TcYRS) SOP; format: functional; conditions: 30 µM
[11] = biological target: Chromo domain-containing protein 1 (Saccharomyces cerevisiae (strain ATCC 204508 / S288c) (Baker's yeast)) (UniProt P32657); assay: ScCHD-1 Enzyme Inhibition Assay; format: functional; conditions: 30 µM; also: in the data most compounds retested in dose-response had high values
Chain of Chromo domain-containing protein 1 (Saccharomyces cerevisiae (strain ATCC 204508 / S288c) (Baker's yeast)) (P32657 whole entry, the tested form may be a part): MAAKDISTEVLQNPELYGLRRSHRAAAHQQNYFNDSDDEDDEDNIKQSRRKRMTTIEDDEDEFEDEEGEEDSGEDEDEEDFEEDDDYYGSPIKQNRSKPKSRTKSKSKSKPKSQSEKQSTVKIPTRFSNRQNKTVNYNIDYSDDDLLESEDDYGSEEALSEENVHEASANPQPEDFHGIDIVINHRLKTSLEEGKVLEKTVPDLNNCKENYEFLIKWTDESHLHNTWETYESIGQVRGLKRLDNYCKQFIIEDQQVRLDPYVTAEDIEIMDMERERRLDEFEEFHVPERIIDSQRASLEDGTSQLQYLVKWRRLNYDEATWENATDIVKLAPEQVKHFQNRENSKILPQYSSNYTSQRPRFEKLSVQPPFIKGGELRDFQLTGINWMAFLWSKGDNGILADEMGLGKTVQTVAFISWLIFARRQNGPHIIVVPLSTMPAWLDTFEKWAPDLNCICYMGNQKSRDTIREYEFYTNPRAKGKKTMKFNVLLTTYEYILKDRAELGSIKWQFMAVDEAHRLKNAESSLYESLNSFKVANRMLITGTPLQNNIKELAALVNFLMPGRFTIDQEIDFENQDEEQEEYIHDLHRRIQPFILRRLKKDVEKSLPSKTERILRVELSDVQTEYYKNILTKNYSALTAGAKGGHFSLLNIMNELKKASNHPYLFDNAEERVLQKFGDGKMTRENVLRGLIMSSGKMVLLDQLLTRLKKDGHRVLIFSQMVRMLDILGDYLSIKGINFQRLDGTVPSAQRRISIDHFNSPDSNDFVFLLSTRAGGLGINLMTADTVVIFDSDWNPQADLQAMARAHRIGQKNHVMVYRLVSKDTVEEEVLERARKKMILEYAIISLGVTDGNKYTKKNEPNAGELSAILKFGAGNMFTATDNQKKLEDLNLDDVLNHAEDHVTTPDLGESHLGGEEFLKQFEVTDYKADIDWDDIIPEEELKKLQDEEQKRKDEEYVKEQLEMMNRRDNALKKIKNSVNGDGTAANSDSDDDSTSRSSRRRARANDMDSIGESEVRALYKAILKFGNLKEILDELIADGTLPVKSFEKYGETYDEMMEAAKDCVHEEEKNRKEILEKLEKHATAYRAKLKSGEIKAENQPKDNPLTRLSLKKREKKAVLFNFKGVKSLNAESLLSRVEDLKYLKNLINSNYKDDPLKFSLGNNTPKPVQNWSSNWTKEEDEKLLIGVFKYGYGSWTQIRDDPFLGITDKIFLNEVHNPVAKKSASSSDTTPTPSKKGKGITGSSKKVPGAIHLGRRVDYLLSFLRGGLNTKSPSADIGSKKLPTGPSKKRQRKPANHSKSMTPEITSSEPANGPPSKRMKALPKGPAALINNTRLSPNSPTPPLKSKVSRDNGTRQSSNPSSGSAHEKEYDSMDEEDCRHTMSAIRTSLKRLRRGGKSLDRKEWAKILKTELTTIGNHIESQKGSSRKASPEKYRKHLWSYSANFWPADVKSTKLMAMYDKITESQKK

Chain of Protein translocase subunit SecA (Escherichia coli (strain K12)) (P10408 whole entry): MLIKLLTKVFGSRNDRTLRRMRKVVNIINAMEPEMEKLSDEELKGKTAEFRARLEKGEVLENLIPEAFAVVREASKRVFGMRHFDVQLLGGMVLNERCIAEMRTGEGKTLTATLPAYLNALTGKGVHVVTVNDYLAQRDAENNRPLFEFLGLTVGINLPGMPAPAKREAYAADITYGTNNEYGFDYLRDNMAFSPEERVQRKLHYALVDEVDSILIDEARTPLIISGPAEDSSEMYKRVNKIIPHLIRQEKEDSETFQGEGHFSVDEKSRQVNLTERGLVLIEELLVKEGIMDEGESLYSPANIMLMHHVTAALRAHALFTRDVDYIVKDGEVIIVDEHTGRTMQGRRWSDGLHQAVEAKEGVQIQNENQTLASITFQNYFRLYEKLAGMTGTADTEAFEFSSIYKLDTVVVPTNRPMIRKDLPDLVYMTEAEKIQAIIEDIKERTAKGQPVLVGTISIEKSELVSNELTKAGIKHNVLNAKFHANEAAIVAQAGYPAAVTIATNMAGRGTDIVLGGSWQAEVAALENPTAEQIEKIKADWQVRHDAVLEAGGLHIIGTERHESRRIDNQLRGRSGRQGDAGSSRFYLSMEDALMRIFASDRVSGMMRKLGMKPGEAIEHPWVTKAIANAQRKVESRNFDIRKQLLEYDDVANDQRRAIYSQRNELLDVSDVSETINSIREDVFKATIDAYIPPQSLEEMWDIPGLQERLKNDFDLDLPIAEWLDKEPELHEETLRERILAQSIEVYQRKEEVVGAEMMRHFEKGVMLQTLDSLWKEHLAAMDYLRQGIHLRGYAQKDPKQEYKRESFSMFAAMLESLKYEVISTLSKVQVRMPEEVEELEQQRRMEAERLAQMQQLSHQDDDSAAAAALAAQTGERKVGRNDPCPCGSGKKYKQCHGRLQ

| Compound | Percent Effect [1] [%] | Percent Effect [2] [%] | Percent Effect [3] [%] | Percent Effect [4] [%] | Percent Effect [5] [%] | Percent Effect [6] [%] | Percent Effect [7] [%] | Percent Effect [8] [%] | Percent Effect [9] [%] | Percent Effect [10] [%] | Percent Effect [11] [%] |
| --- | --- | --- | --- | --- | --- | --- | --- | --- | --- | --- | --- |
| COCCCN1CCCN(C(C)C(=O)Nc2cccc(I)c2)CC1 (stereo unspecified) | -5.27 | -5.41 | 1.61 | 1.25 | -7.42 | -5 | 15.1 | -8.39 | 1.98 | -3.66 | -0.402 |
| O=c1ccc(-c2cccs2)nn1CN1CCN(Cc2ccccc2)CC1 | -4.73 | -1.33 | 2.74 | 1.22 | 5.3 | -10.4 | 11.7 | 20.2 | 3.17 | 10.3 | -12.8 |
| O=C(O)c1c[nH]c2cc(NS(=O)(=O)c3cccc(Cl)c3F)ccc12 | -4.73 | -10.4 | -45.8 | 7.97 | 0.562 | 5.69 | 4.22 | 2.38 | -11.7 | -24.4 | 0.552 |
| O=C(c1ccco1)N1C[C@@H]2OCCN(CCN3CCCC3)[C@@H]2C1 | -2.67 | 5.41 | 5.74 | -2.98 | -1.07 | 1.59 | 16.1 | -16.1 | 2.16 | 5.13 | 4.02 |
| CCc1nnc2n1CCN(C(=O)c1cc(Br)c[nH]1)C2 | -5.48 | 23.4 | -0.82 | 9.55 | 8.05 | -1.78 | 13 | -20.8 | 9.71 | 19.5 | -10.3 |
| O=C(NCc1nnc2n1CCCCC2)N1CCc2sccc2C1 | 0.647 | 16.5 | -6.61 | 2.88 | 1.95 | 2.8 | 13 | 16.8 | 0 | 10.1 | -27 |
| Cc1noc(C)c1C(=O)N1CCCC1c1c(C)nn(C)c1Cl (stereo unspecified) | -4.44 | 7.59 | -2.1 | 8.04 | 5.38 | -4.56 | -1.72 | 4.02 | 2.46 | 8.86 | -0.777 |
| Cc1ccc(CC(=O)N2CC[C@@H]3CN(CCN(C)C)CCO[C@@H]3C2)cc1 | -0.0347 | 8.11 | 9.51 | -10.3 | -7.33 | 2.87 | 19.7 | 4.98 | 4.32 | 5.13 | -4.03 |
| c1cnc(-c2nc(CN3CCCC(Cn4cncn4)C3)cs2)nc1 (stereo unspecified) | -3.67 | 8.11 | -6.35 | 6.78 | -4.81 | -0.802 | 11 | 10.9 | 6.4 | 6.17 | -4.11 |
| CC(CN1CCN(C)CC1)NC(=O)c1cc(Cl)c2c(c1)OCO2 (stereo unspecified) | -11.8 | 1.39 | 140 | -0.639 | 0.68 | 1.77 | 8.42 | -2.86 | 6.32 | 10.3 | -2.31 |
| Cc1cc(Nc2nc(C)cs2)nc(C2CCCCN2CCO)n1 (stereo unspecified) | -0.14 | 1.35 | -0.107 | -8.52 | 7.12 | -5.34 | 13.9 | -9.01 | 4.3 | 11.7 | -23.2 |
| CN(C)c1ccc(CNc2cncc(-n3cccn3)n2)cc1 | -3.75 | 5.2 | 0.00463 | 7.28 | 3.75 | -6.05 | 6.25 | 9.83 | 2.91 | 12.2 | 72 |
| Cc1cc(=O)n2ncnc2n1CC(O)c1ccccc1Cl (stereo unspecified) | -0.278 | 7.89 | 6.81 | -5.31 | -6.52 | -8.28 | 18.1 | -6.46 | 3.19 | 7.79 | -2.48 |
| Cc1ccc(C)c(NC(=O)c2n[nH]c(-n3cnnc3)n2)c1 | -1.59 | 6.67 | 0.649 | 8.26 | 2.75 | -2.64 | 9.24 | 18.5 | 6.35 | 10.3 | -4 |
| Cc1cc(CN2CCN(C(=O)NCc3ccc(C)s3)CC2)no1 | -0.722 | 17.7 | -2.9 | 3.54 | -4.82 | 10.3 | 3.85 | 15.8 | 2.46 | 21.5 | -5.4 |
| Cc1noc(-c2ccc(N3CCCC(C(=O)N4CCSCC4)C3)nc2)n1 (stereo unspecified) | -5.7 | -2.74 | 24 | 1.74 | -3.92 | -1.36 | 6.57 | -0.682 | 1.07 | 2.5 | -3.84 |
